# Results taken from PubChem BioAssay AID1159580 (chemical genetic matrix, 2015).
# About 2,000 (36%) of roughly 5,500 compounds were called active. Roughly 18% stayed inconclusive and do not appear here. Some of the results follow. Unmarked numbers belong to inactive results. Cut-off read from the data, not from the text of the source: active = normalized growth mostly below about 0.91 (no sharp cut-off); inconclusive = no clear call, values can overlap the other calls; inactive = mostly above about 0.92.
# Assay: chemical genetic growth profiling, strain panel (AID 1159580);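 note: tested at 20 µM; growth read once vehicle control cultures reached saturation at 30 °C; 1 = growth at the plate median or of vehicle wells; lower values mean less growth of the strain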
# Details: growth OD
structure (smiles),measurement,setting,value
O=C1C=CC(=O)c2c(O)cccc21,normalized growth,"S. cerevisiae deletion strains, locus YJR043C, strain POL32, hits give low values",1.01
same,normalized growth,"S. cerevisiae deletion strains, locus YJR066W, strain TOR1, hits give low values",0.894
same,normalized growth,"S. cerevisiae deletion strains, locus YKL009W, strain mrt4, hits give low values",0.934
same,normalized growth,"S. cerevisiae deletion strains, locus YKL068W, hits give low values",0.982
same,normalized growth,"S. cerevisiae deletion strains, locus YKL085W, strain MDH1 (second series), hits give low values",0.97
same,normalized growth,"S. cerevisiae deletion strains, locus YKL085W, strain MDH1, hits give low values",0.97
same,normalized growth,"S. cerevisiae deletion strains, locus YKL160W, strain elf1, hits give low values",1
same,normalized growth,"S. cerevisiae deletion strains, locus YKL190W, strain CNB1, hits give low values",0.986
same,normalized growth,"S. cerevisiae deletion strains, locus YKR001C, strain vps1, hits give low values",0.938
same,normalized growth,"S. cerevisiae deletion strains, locus YKR026C, strain gcn3, hits give low values",0.983
same,normalized growth,"S. cerevisiae deletion strains, locus YKR091W, strain srl3, hits give low values",0.983
same,normalized growth,"S. cerevisiae deletion strains, locus YLL001W, strain dnm1, hits give low values",0.968
same,normalized growth,"S. cerevisiae deletion strains, locus YLL026W, hits give low values",1.01
same,normalized growth,"S. cerevisiae deletion strains, locus YLL041C, strain sdh2, hits give low values",1
same,normalized growth,"S. cerevisiae deletion strains, locus YLR027C, strain aat2, hits give low values",0.984
same,normalized growth,"S. cerevisiae deletion strains, locus YLR039C, strain RIC1, hits give low values",0.699
same,normalized growth,"S. cerevisiae deletion strains, locus YLR058C, strain SHM2, hits give low values",0.947
same,normalized growth,"S. cerevisiae deletion strains, locus YLR102C, strain apc9, hits give low values",0.989
same,normalized growth,"S. cerevisiae deletion strains, locus YLR113W, strain HOG1, hits give low values",0.922
same,normalized growth,"S. cerevisiae deletion strains, locus YLR221C, strain rsa3, hits give low values",0.947
same,normalized growth,"S. cerevisiae deletion strains, locus YLR258W, strain gsy2, hits give low values",0.979
same,normalized growth,"S. cerevisiae deletion strains, locus YLR262C, strain YPT6 (second series), hits give low values",0.727 (active)
same,normalized growth,"S. cerevisiae deletion strains, locus YLR262C, strain YPT6, hits give low values",0.731
same,normalized growth,"S. cerevisiae deletion strains, locus YLR268W, strain sec22, hits give low values",0.995
same,normalized growth,"S. cerevisiae deletion strains, locus YLR320W, strain mms22, hits give low values",0.851 (active)
same,normalized growth,"S. cerevisiae deletion strains, locus YLR330W, strain CHS5, hits give low values",1
same,normalized growth,"S. cerevisiae deletion strains, locus YLR342W, strain FKS1 (second series), hits give low values",0.967
same,normalized growth,"S. cerevisiae deletion strains, locus YLR342W, strain FKS1, hits give low values",0.986
same,normalized growth,"S. cerevisiae deletion strains, locus YLR357W, strain rsc2, hits give low values",0.964
same,normalized growth,"S. cerevisiae deletion strains, locus YLR370C, strain arc18, hits give low values",0.979
same,normalized growth,"S. cerevisiae deletion strains, locus YLR384C, strain iki3, hits give low values",0.957
same,normalized growth,"S. cerevisiae deletion strains, locus YLR418C, strain cdc73, hits give low values",0.885
same,normalized growth,"S. cerevisiae deletion strains, locus YML016C, strain PPZ1, hits give low values",0.975
same,normalized growth,"S. cerevisiae deletion strains, locus YML032C, strain rad52, hits give low values",0.915
same,normalized growth,"S. cerevisiae deletion strains, locus YML120C, strain ndi1, hits give low values",0.987
same,normalized growth,"S. cerevisiae deletion strains, locus YML124C, strain tub3, hits give low values",0.993
same,normalized growth,"S. cerevisiae deletion strains, locus YMR058W, strain fet3, hits give low values",0.983
same,normalized growth,"S. cerevisiae deletion strains, locus YMR078C, strain ctf18, hits give low values",0.986
same,normalized growth,"S. cerevisiae deletion strains, locus YMR125W, strain sto1, hits give low values",0.991
same,normalized growth,"S. cerevisiae deletion strains, locus YMR129W, hits give low values",1.03
same,normalized growth,"S. cerevisiae deletion strains, locus YMR205C, strain PFK2, hits give low values",0.91
same,normalized growth,"S. cerevisiae deletion strains, locus YMR223W, strain ubp8, hits give low values",0.966
same,normalized growth,"S. cerevisiae deletion strains, locus YMR231W, strain pep5, hits give low values",0.975
same,normalized growth,"S. cerevisiae deletion strains, locus YMR307W, strain GAS1, hits give low values",0.944
same,normalized growth,"S. cerevisiae deletion strains, locus YNL067W, strain RPL9B, hits give low values",0.979
same,normalized growth,"S. cerevisiae deletion strains, locus YNL071W, strain lat1, hits give low values",0.897 (active)
same,normalized growth,"S. cerevisiae deletion strains, locus YNL153C, strain GIM3, hits give low values",0.964
same,normalized growth,"S. cerevisiae deletion strains, locus YNL183C, strain NPR1, hits give low values",0.932
same,normalized growth,"S. cerevisiae deletion strains, locus YNL209W, strain ssb2, hits give low values",0.983
same,normalized growth,"S. cerevisiae deletion strains, locus YNL233W, strain BNI4, hits give low values",0.996
same,normalized growth,"S. cerevisiae deletion strains, locus YNL248C, strain rpa49, hits give low values",1.08
same,normalized growth,"S. cerevisiae deletion strains, locus YNL250W, strain rad50, hits give low values",0.987
same,normalized growth,"S. cerevisiae deletion strains, locus YNL271C, strain bni1, hits give low values",0.982
same,normalized growth,"S. cerevisiae deletion strains, locus YNL298W, strain CLA4, hits give low values",0.998
same,normalized growth,"S. cerevisiae deletion strains, locus YNL307C, strain MCK1, hits give low values",0.994
same,normalized growth,"S. cerevisiae deletion strains, locus YNL322C, strain KRE1 (second series), hits give low values",1.01
same,normalized growth,"S. cerevisiae deletion strains, locus YNR049C, strain mso1, hits give low values",0.993
same,normalized growth,"S. cerevisiae deletion strains, locus YNR052C, strain pop2, hits give low values",1.01
same,normalized growth,"S. cerevisiae deletion strains, locus YOL012C, strain htz1",1.06
same,normalized growth,"S. cerevisiae deletion strains, locus YOL147C, strain pex11, hits give low values",0.994
same,normalized growth,"S. cerevisiae deletion strains, locus YOR001W, strain rrp6, hits give low values",0.966
same,normalized growth,"S. cerevisiae deletion strains, locus YOR061W, strain CKA2, hits give low values",0.947
same,normalized growth,"S. cerevisiae deletion strains, locus YOR069W, strain VPS5, hits give low values",0.981
same,normalized growth,"S. cerevisiae deletion strains, locus YOR070C, strain gyp1, hits give low values",0.993
same,normalized growth,"S. cerevisiae deletion strains, locus YOR080W, strain dia2, hits give low values",0.971
same,normalized growth,"S. cerevisiae deletion strains, locus YOR083W, strain WHI5, hits give low values",0.99
same,normalized growth,"S. cerevisiae deletion strains, locus YOR106W, strain vam3, hits give low values",0.91
same,normalized growth,"S. cerevisiae deletion strains, locus YOR136W, strain idh2, hits give low values",0.993
same,normalized growth,"S. cerevisiae deletion strains, locus YOR144C, strain elg1, hits give low values",0.988
same,normalized growth,"S. cerevisiae deletion strains, locus YOR184W, strain ser1, hits give low values",0.984
same,normalized growth,"S. cerevisiae deletion strains, locus YOR231W, strain MKK1, hits give low values",0.964
same,normalized growth,"S. cerevisiae deletion strains, locus YOR265W, strain rbl2, hits give low values",0.966
same,normalized growth,"S. cerevisiae deletion strains, locus YOR270C, strain vph1, hits give low values",0.775 (active)
same,normalized growth,"S. cerevisiae deletion strains, locus YOR290C, strain snf2, hits give low values",0.989
same,normalized growth,"S. cerevisiae deletion strains, locus YOR316C, strain cot1, hits give low values",0.99
same,normalized growth,"S. cerevisiae deletion strains, locus YPL051W, strain arl3, hits give low values",0.97
same,normalized growth,"S. cerevisiae deletion strains, locus YPL078C, strain atp4, hits give low values",0.974
same,normalized growth,"S. cerevisiae deletion strains, locus YPL106C, strain sse1, hits give low values",0.881
same,normalized growth,"S. cerevisiae deletion strains, locus YPL240C, strain hsp82, hits give low values",0.973
same,normalized growth,"S. cerevisiae deletion strains, locus YPL241C, strain CIN2, hits give low values",0.987
same,normalized growth,"S. cerevisiae deletion strains, locus YPL256C, strain CLN2, hits give low values",0.94
same,normalized growth,"S. cerevisiae deletion strains, locus YPR119W, strain clb2, hits give low values",0.992
same,normalized growth,"S. cerevisiae deletion strains, locus YPR141C, strain kar3, hits give low values",0.982
same,normalized growth,"S. cerevisiae deletion strains, locus YPR163C, strain tif3, hits give low values",1.01
same,normalized growth,"S. cerevisiae deletion strains, locus YPR167C, strain met16, hits give low values",1
same,normalized growth,"S. cerevisiae deletion strains, strain wtn01, hits give low values",1.04
same,normalized growth,"S. cerevisiae strains, strain wild type, hits give low values",0.987
